Assays:
Assay in all cases: DAPPL (digital affinity profiling via proximity ligation, sequencing); 10 mM Tris-HCl pH 7.5, 50 mM NaCl, 1 mM DTT, 4% glycerol, room temperature, 30 min; GST-TFs on glutathione beads, 16-mer random dsDNA library, 0.1% formaldehyde crosslink after washing; high values mean tight binding
[1] = target: T1, FLI1 (Homo sapiens, UniProt Q01543 1-452); conditions: protein: recombinant; tags: N-terminal GST; dsDNA, one strand shown
T1 sequence: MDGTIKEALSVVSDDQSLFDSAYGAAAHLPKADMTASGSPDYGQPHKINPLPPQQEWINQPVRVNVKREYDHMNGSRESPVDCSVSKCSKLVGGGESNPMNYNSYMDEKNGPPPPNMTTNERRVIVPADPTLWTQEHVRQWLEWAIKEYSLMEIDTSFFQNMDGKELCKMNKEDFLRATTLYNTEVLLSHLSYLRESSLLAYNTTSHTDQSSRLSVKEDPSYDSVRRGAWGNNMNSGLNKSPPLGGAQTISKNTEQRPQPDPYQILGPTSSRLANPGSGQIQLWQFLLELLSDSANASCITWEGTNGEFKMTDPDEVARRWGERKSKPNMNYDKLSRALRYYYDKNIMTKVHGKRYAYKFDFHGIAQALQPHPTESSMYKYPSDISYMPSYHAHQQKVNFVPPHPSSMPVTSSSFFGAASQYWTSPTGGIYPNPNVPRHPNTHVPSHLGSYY
Summary of the method: (§1)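 GST fusions of human transcription factors were expressed in yeast and captured with glutathione beads. Once given DNA barcodes and pooled alongside a tag-only sample, they were incubated for 30 min at room temperature with 200 nmole of a random double-stranded 16-mer DNA library in Tris/NaCl/DTT/glycerol buffer, then washed, crosslinked (0.1% formaldehyde), proximity-ligated, PCR-amplified and sequenced on an Illumina NextSeq500. The binding signal of each hexamer is its read frequency for a factor divided by its frequency for the tag-only sample.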

[2] = target: T2, ELK1 (Homo sapiens, UniProt P19419 1-428); conditions: protein: recombinant; tags: N-terminal GST; dsDNA, one strand shown
T2 sequence: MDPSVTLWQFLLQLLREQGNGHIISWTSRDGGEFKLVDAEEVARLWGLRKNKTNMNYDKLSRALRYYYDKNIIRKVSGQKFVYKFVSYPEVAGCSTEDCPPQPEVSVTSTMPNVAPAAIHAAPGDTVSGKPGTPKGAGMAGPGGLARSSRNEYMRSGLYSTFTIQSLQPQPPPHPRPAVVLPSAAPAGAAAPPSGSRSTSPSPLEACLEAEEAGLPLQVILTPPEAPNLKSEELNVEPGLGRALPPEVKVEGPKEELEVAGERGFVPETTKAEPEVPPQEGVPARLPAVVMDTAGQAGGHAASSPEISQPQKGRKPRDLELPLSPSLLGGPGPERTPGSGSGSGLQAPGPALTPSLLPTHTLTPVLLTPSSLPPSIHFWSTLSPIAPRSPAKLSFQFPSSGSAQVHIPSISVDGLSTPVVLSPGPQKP
Summary of the method: as §1

[3] = target: T3, GABPA (Homo sapiens, UniProt Q06546 1-454); conditions: protein: recombinant; tags: N-terminal GST; dsDNA, one strand shown
T3 sequence: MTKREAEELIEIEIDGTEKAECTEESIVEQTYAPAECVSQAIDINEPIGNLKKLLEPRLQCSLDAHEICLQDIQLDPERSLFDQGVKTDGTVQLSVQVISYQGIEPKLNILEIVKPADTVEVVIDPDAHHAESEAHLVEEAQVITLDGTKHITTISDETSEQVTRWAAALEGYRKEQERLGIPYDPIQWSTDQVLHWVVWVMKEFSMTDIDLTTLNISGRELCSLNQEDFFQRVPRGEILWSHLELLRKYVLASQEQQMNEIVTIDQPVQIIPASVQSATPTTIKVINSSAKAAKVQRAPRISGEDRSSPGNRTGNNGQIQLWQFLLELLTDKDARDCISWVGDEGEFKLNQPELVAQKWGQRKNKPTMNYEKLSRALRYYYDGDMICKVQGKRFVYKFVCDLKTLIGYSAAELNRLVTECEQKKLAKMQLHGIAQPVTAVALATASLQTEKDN
Summary of the method: as §1

[4] = target: T4, ERG (Homo sapiens, UniProt P11308 1-479); conditions: protein: recombinant; tags: N-terminal GST; dsDNA, one strand shown
T4 sequence: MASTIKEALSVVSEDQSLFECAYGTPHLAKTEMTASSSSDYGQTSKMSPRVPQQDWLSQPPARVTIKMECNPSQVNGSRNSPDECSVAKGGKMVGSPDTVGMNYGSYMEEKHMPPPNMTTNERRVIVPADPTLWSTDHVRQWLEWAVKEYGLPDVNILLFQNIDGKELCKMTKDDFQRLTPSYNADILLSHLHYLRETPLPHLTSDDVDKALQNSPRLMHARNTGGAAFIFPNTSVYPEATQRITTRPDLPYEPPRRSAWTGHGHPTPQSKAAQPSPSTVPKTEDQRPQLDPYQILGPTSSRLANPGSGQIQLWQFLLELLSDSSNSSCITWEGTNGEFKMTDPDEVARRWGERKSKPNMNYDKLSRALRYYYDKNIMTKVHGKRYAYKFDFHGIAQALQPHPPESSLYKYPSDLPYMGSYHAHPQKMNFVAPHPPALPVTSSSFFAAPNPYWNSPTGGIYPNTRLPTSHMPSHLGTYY
Summary of the method: as §1

[5] = target: ELF1 (Homo sapiens, UniProt P32519 1-619); conditions: protein: recombinant; tags: N-terminal GST; dsDNA, one strand shown
Chain of ELF1 (P32519 whole entry): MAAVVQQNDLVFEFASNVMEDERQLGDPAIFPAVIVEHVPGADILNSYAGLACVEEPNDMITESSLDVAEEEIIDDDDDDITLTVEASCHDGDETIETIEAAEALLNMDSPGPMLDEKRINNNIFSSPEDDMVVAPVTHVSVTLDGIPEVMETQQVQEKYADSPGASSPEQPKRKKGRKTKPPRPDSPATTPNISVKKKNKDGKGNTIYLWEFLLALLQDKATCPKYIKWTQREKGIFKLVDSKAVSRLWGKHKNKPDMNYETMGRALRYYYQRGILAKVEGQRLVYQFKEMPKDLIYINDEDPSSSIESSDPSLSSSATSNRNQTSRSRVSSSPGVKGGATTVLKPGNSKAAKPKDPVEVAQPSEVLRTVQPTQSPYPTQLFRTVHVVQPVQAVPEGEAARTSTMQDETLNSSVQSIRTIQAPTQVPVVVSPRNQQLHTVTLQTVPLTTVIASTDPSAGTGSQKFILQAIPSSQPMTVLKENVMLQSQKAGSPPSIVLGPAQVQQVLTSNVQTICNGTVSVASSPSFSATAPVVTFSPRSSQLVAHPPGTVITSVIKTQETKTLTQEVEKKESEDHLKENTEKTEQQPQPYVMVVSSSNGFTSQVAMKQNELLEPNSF
Summary of the method: as §1

[6] = target: T5, EHF (Homo sapiens, UniProt Q9NZC4 1-300); conditions: protein: recombinant; tags: N-terminal GST; dsDNA, one strand shown
T5 sequence: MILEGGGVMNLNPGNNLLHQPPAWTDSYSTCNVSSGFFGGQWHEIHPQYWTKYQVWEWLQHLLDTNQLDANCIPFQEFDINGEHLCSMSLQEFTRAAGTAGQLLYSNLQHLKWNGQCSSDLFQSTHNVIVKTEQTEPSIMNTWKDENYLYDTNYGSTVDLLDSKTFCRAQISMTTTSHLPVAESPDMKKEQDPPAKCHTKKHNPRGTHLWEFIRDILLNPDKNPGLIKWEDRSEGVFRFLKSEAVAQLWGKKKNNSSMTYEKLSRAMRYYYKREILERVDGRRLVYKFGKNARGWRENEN
Summary of the method: as §1

[7] = target: SPI1 (Homo sapiens, UniProt P17947 1-270); conditions: protein: recombinant; tags: N-terminal GST; dsDNA, one strand shown
Summary of the method: as §1

[8] = target: SPIB (Homo sapiens, UniProt Q01892 1-262); conditions: protein: recombinant; tags: N-terminal GST; dsDNA, one strand shown
Chain of SPIB (Q01892 whole entry): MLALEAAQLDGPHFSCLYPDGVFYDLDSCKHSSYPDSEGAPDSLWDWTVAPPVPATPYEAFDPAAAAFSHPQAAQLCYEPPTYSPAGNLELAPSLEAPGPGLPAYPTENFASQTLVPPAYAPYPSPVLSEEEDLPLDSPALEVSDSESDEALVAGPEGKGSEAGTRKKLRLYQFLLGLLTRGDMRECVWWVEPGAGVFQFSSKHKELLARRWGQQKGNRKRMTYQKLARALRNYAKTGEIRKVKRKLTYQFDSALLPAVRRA
Summary of the method: as §1

[9] = target: T6, ELK3 (Homo sapiens, UniProt P41970 1-407); conditions: protein: recombinant; tags: N-terminal GST; dsDNA, one strand shown
T6 sequence: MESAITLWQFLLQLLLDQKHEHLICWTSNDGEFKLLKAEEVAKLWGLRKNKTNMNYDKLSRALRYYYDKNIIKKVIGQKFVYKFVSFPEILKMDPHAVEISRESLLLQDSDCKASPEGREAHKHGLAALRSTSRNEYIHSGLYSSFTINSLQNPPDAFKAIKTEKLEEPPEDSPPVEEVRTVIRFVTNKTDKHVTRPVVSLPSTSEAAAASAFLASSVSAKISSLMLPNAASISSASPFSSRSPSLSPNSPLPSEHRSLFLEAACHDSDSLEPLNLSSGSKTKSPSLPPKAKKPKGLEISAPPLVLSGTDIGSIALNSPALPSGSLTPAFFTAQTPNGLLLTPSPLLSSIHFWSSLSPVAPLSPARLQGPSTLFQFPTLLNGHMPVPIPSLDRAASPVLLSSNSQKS
Summary of the method: as §1

[10] = target: T7, FEV (Homo sapiens, UniProt Q99581 1-238); conditions: protein: recombinant; tags: N-terminal GST; dsDNA, one strand shown
T7 sequence: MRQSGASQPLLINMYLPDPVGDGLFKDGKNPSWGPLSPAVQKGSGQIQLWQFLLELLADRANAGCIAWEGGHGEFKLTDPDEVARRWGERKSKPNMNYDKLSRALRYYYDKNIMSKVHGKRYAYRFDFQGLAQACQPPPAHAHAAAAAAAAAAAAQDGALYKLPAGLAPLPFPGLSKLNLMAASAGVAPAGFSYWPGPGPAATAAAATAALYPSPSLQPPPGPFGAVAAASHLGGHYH
Summary of the method: as §1

[11] = target: ETV5 (Homo sapiens, UniProt P41161 1-510); conditions: protein: recombinant; tags: N-terminal GST; dsDNA, one strand shown
Chain of ETV5 (P41161 whole entry): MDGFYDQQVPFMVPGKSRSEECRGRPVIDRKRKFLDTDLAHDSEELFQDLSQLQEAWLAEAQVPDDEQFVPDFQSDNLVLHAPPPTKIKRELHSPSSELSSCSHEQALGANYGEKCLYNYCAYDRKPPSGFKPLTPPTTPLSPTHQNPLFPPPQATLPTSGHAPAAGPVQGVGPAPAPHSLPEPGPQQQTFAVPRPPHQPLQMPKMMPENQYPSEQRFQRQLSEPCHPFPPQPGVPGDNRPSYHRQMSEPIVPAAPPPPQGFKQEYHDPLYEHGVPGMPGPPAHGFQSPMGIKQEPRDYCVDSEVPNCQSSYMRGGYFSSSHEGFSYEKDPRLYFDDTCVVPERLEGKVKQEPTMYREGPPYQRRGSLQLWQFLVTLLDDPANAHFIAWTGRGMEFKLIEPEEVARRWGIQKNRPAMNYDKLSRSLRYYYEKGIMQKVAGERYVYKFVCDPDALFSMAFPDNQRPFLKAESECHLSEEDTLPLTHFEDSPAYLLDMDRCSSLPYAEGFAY
Summary of the method: as §1

[12] = target: HSF1 (Homo sapiens, UniProt Q00613 1-529); conditions: protein: recombinant; tags: N-terminal GST; chain copies: 3; dsDNA, one strand shown
Chain of HSF1 (Q00613 whole entry): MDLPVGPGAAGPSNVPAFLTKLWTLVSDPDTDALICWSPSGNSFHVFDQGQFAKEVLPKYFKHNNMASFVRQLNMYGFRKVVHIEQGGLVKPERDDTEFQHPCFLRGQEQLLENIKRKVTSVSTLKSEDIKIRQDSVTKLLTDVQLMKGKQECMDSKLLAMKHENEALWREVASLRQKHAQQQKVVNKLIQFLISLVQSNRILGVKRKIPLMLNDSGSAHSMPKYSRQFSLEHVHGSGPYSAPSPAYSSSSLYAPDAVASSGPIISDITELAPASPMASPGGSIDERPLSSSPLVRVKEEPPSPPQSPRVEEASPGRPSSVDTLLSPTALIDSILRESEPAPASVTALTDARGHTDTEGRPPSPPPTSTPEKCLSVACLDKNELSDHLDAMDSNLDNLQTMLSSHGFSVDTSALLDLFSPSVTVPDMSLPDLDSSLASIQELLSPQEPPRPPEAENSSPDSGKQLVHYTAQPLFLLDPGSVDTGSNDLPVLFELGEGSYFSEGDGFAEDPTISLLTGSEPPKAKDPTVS
Summary of the method: as §1

[13] = target: T8, SPIC (Homo sapiens, UniProt Q8N5J4 1-248); conditions: protein: recombinant; tags: N-terminal GST; dsDNA, one strand shown
T8 sequence: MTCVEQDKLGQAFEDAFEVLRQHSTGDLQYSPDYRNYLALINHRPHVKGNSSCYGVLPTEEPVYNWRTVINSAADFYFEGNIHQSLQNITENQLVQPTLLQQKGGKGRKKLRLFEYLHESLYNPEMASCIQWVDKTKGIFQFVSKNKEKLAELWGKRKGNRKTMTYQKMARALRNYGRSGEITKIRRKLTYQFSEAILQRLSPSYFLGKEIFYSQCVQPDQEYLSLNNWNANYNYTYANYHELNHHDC
Summary of the method: as §1

[14] = target: ELF4 (Homo sapiens, UniProt Q99607 1-663); conditions: protein: recombinant; tags: N-terminal GST; dsDNA, one strand shown
Chain of ELF4 (Q99607 whole entry): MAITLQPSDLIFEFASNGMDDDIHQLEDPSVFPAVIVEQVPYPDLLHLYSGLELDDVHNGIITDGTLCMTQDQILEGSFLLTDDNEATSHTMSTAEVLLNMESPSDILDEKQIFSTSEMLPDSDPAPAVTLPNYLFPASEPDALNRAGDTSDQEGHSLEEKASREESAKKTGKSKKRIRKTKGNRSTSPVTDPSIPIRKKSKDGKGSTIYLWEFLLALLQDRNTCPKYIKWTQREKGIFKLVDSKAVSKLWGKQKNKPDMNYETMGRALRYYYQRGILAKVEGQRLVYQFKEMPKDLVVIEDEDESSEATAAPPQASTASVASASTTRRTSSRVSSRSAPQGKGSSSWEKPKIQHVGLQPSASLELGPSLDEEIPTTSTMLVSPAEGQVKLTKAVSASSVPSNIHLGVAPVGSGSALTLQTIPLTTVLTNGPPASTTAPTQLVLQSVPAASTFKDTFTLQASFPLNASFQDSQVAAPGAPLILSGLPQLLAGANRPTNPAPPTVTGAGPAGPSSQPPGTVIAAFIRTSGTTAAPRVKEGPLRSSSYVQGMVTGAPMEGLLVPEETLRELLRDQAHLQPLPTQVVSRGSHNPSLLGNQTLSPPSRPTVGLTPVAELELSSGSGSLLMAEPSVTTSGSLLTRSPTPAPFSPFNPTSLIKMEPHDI
Summary of the method: as §1

[15] = target: T9, ELK4 (Homo sapiens, UniProt P28324-2 1-405); conditions: protein: recombinant; tags: N-terminal GST; dsDNA, one strand shown
T9 sequence: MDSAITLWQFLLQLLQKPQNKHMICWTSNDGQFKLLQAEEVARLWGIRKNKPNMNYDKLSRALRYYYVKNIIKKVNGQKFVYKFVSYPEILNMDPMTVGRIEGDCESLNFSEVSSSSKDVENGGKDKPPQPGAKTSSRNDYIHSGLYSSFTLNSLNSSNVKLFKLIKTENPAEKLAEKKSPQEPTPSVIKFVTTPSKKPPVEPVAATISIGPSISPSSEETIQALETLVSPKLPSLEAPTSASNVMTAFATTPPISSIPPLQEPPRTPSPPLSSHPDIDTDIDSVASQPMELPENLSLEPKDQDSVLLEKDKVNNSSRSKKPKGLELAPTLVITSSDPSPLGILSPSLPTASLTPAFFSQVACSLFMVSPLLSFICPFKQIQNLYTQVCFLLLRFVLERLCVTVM
Summary of the method: as §1

[16] = target: T10, ETV2 (Homo sapiens, UniProt O00321 1-342); conditions: protein: recombinant; tags: N-terminal GST; dsDNA, one strand shown
T10 sequence: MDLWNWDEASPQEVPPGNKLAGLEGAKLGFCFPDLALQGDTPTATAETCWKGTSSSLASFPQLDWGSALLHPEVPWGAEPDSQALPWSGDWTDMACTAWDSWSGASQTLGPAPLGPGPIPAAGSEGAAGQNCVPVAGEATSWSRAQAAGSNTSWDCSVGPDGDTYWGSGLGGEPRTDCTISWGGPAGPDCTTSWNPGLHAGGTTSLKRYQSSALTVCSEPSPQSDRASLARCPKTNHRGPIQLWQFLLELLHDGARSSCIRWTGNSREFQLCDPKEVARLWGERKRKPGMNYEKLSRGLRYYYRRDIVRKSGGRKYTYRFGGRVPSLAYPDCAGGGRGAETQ
Summary of the method: as §1

[17] = target: T11, ELF3 (Homo sapiens, UniProt P78545 1-371); conditions: protein: recombinant; tags: N-terminal GST; dsDNA, one strand shown
T11 sequence: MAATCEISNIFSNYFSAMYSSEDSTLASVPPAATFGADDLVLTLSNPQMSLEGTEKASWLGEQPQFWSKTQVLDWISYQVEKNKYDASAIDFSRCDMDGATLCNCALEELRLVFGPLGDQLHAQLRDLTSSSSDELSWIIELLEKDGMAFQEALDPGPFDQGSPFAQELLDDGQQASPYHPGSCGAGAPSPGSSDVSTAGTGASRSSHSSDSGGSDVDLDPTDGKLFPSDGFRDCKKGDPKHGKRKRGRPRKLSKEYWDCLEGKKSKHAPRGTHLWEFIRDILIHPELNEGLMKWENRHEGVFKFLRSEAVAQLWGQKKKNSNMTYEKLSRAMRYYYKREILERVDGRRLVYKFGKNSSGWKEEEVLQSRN
Summary of the method: as §1

[18] = target: CRX (Homo sapiens, UniProt O43186 1-299); conditions: protein: recombinant; tags: N-terminal GST; dsDNA, one strand shown
Chain of CRX (O43186 whole entry): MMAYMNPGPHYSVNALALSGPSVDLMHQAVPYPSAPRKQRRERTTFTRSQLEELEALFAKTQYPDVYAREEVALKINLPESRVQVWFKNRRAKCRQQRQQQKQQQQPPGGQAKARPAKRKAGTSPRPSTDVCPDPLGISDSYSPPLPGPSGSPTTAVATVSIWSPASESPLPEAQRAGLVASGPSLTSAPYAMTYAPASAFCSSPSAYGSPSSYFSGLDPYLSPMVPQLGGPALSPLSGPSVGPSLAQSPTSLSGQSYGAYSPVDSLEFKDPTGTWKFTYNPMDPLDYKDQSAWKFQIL
Summary of the method: as §1

[19] = target: ETV1 (Homo sapiens, UniProt P50549 1-477); conditions: protein: recombinant; tags: N-terminal GST; dsDNA, one strand shown
Chain of ETV1 (P50549 whole entry): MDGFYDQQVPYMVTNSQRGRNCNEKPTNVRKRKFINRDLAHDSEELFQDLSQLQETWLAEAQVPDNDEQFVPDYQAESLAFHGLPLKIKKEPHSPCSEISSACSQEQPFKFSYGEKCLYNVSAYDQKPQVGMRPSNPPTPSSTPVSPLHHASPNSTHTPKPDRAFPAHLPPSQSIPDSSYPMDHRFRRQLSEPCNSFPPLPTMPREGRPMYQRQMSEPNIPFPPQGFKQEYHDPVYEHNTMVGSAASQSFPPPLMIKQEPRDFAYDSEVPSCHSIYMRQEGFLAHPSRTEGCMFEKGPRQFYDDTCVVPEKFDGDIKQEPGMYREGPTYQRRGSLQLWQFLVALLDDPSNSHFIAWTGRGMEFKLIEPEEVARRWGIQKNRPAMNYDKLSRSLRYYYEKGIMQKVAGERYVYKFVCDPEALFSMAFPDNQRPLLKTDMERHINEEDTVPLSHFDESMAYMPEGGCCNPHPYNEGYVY
Summary of the method: as §1

For CCAATT, the binding signal [1] was 1.2 fold enrichment (6-mer frequency, TF over GST control), the binding signal [2] was 1.24 fold enrichment (6-mer frequency, TF over GST control) and the binding signal [3] was 1.25 fold enrichment (6-mer frequency, TF over GST control). For the same sequence, the binding signal [4] was 1.24 fold enrichment (6-mer frequency, TF over GST control), the binding signal [5] was 1.16 fold enrichment (6-mer frequency, TF over GST control) and the binding signal [6] was 1.25 fold enrichment (6-mer frequency, TF over GST control). The binding signal [7] was 1.23 fold enrichment (6-mer frequency, TF over GST control), the binding signal [8] was 1.28 fold enrichment (6-mer frequency, TF over GST control) and the binding signal [9] was 1.18 fold enrichment (6-mer frequency, TF over GST control). The binding signal [10] was 1.23 fold enrichment (6-mer frequency, TF over GST control), the binding signal [11] was 1.26 fold enrichment (6-mer frequency, TF over GST control) and the binding signal [12] was 1.09 fold enrichment (6-mer frequency, TF over GST control). The binding signal [13] was 1.31 fold enrichment (6-mer frequency, TF over GST control), the binding signal [14] was 1.32 fold enrichment (6-mer frequency, TF over GST control) and the binding signal [15] was 1.09 fold enrichment (6-mer frequency, TF over GST control). The binding signal [16] was 1.27 fold enrichment (6-mer frequency, TF over GST control), the binding signal [17] was 1.39 fold enrichment (6-mer frequency, TF over GST control) and the binding signal [18] was 1.05 fold enrichment (6-mer frequency, TF over GST control). The binding signal [19] was 1.26 fold enrichment (6-mer frequency, TF over GST control).

Source: PMC7862700, “An all-to-all approach to the identification of sequence-specific readers for epigenetic DNA modifications on cytosine”
